Compounds with a hit are over-represented: about 1.8% of the library has one in this group of screens.
p53ts 32C tox: kills p53ts cells at the permissive temperature; Potency, µM (highest dose often 46.1 µM), without a hit: at the highest dose activity change, negative = cytotoxicity, hits mostly cytotoxic; H1299-p53A138V at 32C, ATP luminescence viability, 24 h; hit rate 0.93% among 130,000;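 note: 0% = DMSO and -100% = full killing by reference compound; nearly all actives have a fitted effect of over 55% in size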
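Cells: H1299 p53ts (A138V), 600/well, pre-incubated 16–30 h at 37C. Cpd up to 46 uM, 24 h, 32C. Readout: ATPlite luminescence, 20 min RT. Normalization: DMSO vs tamoxifen 100 uM. AC50 by Hill equation.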
Imprint erasure: induces erasure of genomic imprints in mouse ES cells | mouse ES Peg3-LacZ reporter, beta-gal luminescence, 40 h | Potency, µM (top dose mostly 60.7 µM), without a hit: at the highest dose activity change, positive = activation, actives largely listed as activators | hit rate 0.02% among 110,000 | AID 1948
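Each well holds 300 Peg3LacZ-Neo (maternal) female ES cells incubated 40 h at 37C, 5% CO2. LacZ is measured by BetaGlo luminescence, with AC50 and maximum efficacy derived from dose-response curves.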
p53ts 39C tox: cytotoxicity in p53ts cells at nonpermissive temperature; H1299-p53A138V viability at 39C, ATP luminescence, 24 h; Potency, µM (doses to about 46.1 µM), for inactives: at the highest dose activity change, negative = cell killing, actives largely listed as cytotoxic; hit rate 1.5% among 130,000; note: % is set by controls: 0 for no effect and ±100 for the full control effect; nearly all actives have a fitted effect of over 55% in size
IkB sig inh: IkB pathway inhibition in ABC-DLBCL cells. ABC-DLBCL IkBa-CBG/CBR dual luciferase ratio, 4 h; response scale: scaled: untreated 0%, proteasome inhibitor 100%. Potency, µM (top dose mostly 57.1 µM), for inactives: at the top dose IkBa stabilization activation. hit rate 0.04% among 110,000; active = well fitted curve in the direction sought with a large enough effect in the signal ratio, not every such curve was filed as active; inconclusive = small, poorly fitted or top-dose-only effect, or a change in a side signal; the % refers to the signal ratio;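 note: the direction sought is a rising ratio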
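In this assay, an IκBα–CBG68 fusion accumulates when IKK-driven degradation is blocked; native CBR normalizes for cell number. OCI-Ly3 cells were treated 4 h with compound and doxycycline, then green and red light read after Chroma-Glo addition.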
An asterisk follows results filed as active; ? = inconclusive; nt = not tested or not shown; [ ] = remark or other dose. Unless noted, calls come from the whole dose curve; as a rule, active = well fitted curve in the direction sought with a large enough effect; inconclusive = small, poorly fitted or top-dose-only effect, or another doubt; inactive = no such curve, though single readings can be large; an effect the other way counts as inactive or inconclusive. Potency is the fitted concentration of half-maximal effect.

SMILES | p53ts 32C tox | Imprint erasure | p53ts 39C tox | IkB sig inh
CCOc1cccc(-c2nc3cc(C)ccc3o2)c1 | 15.8µM* | -61.2% | ? | 2.3%
CCCC[P+](CCCC)(CCCC)Cc1ccc(NC(=O)[C@@H](Cc2ccc3ccccc3c2)NC(=NC2CCCCC2)NC2CCCCC2)cc1 | 11.9% | -8.0% | ? | 0.9%
CCc1cccc(NC(=O)c2oc3ccc4c(c3c2C)C(=O)CC(C)(C)O4)c1 | ? | -25.6%[10.9 µM] | 6.31µM* | -3.0%
N/C(=N\O)c1cn([C@@H]2O[C@@H](CO)[C@H](O)[C@@H]2O)c2ncnc(NO)c12 | 2µM* | -35.9%[10.9 µM] | 1µM* | 8.0%[11.4 µM]
CCCCC/C=C\C/C=C\C/C=C\C/C=C\CCCC(=O)C(F)(F)F | nt | -11.1% | nt | nt
Cc1nnc(SCC(=O)NCc2ccccc2F)c2nn(-c3ccc(Cl)cc3)c(C)c12 | -20.4% | -10.4%[10.9 µM] | 42.7% | 7.4%
COc1ccc(NC(=O)c2ccc(-c3ccc(-c4noc(C)n4)cc3C)cc2)cc1N1CCN(C)CC1 | ? | -30.6% | 20µM* | ?
COC(=O)c1c(NC(=O)c2cc3nc(-c4ccc(OC)cc4)cc(C(F)(F)F)n3n2)sc2c1CCCC2 | 4.9% | -10.7%[10.9 µM] | -11.8% | 2.1%
OC(COc1ccc(Cl)c2ccccc12)CN1CCN(c2ccccn2)CC1 (stereo not given) | ? | 6.7% | 15.8µM* | ?
O=S(=O)(c1ccccc1)N1CCC[C@@]2(CCN(Cc3nccs3)C2)C1 | 8.1% | nt | 2.6% | 1.2%[11.4 µM]
COCc1cc(CN2CCCC2)c(O)c2ncccc12 | 3.9% | -23.0% | ? | 0.1%
O=S1(=O)C=C(Sc2nnc(-c3ccccc3)o2)c2ccccc21 | 12.6µM* | -53.5% | ? | ?
O=C(O)[C@@H]1[C@H](C(=O)O)[C@H]2C(=O)C=C[C@H]1N2Cc1ccccc1 | 5.8%[9.22 µM] | -18.6%[10.9 µM] | 1.9%[9.22 µM] | 3.98µM*
CCN1CCN(c2ncnc3c2cnn3-c2ccc(C)cc2)CC1 | -17.1% | -12.2%[10.9 µM] | ? | -0.8%
CCCC[C@@H]1C[C@H]1C(NC(=O)c1ccccc1)c1ccccc1 (stereo not given in full) | 15.0% | -16.0% | -7.0% | nt
COc1ccc(Cn2c(=O)c3oc4ccccc4c3n(Cc3ccccc3)c2=O)cc1 | 6.3% | -12.4%[10.9 µM] | -13.0% | ?
CCc1nnc(NC(=O)c2cccc(OC)c2)s1 | 12.6µM* | -62.4% | ? | 4.5%
COc1ccc(-n2ncc3c(NC(C)(C)CO)ncnc32)cc1 | 12.6µM* | -17.4%[10.9 µM] | 10µM* | -1.5%
CCCOc1ccc(N)cc1N | 20µM* | -21.0% | -20.6% | 26.8%
COc1ccc(/C=C/C(=O)Nc2cccc(F)c2)cc1 | 10µM* | -44.1%[10.9 µM] | 7.94µM* | ?
COc1ccc(-c2cc(C(=O)Nc3cc(C(F)(F)F)ccc3Cl)no2)cc1 | -7.7% | -10.4%[10.9 µM] | -17.6% | 1.5%
O=C(COc1ccc(Cl)cc1Cl)NCc1ccncc1 | -3.8% | -13.6% | 0.2% | 0.9%
Clc1cccc(-n2ncc3c(NC4CCCCC4)ncnc32)c1 | ? | -12.5%[10.9 µM] | 12.6µM* | ?
CCc1ccc(NC(=O)Nc2ccccc2OCc2cc(=O)n3ccccc3n2)cc1 | ? | -9.6%[10.9 µM] | 3.16µM* | ?
Cc1ccc(C)c(NC(=O)N2CCc3cc(S(=O)(=O)N4CCC(C)CC4)ccc32)c1 | 2.2% | -3.6%[10.9 µM] | 5.6% | ?
SMILES | p53ts 32C tox | Imprint erasure | p53ts 39C tox | IkB sig inh
CCc1ccc(C2CC(=O)c3c([nH]c(C(=O)OCCOc4ccccc4)c3C)C2)cc1 (stereo not given) | ? | -27.2%[10.9 µM] | 12.6µM* | -0.8%
COc1cccc(-c2nc(SCc3ccc(C)cc3)n3[nH]c(=O)cc3n2)c1 | -1.4% | ? | 12.6µM* | -2.5%
N=C(c1ccc2ccccc2c1)c1ccccc1Cc1ccccc1 | 0.7%[9.22 µM] | -2.8%[10.9 µM] | 4.2%[9.22 µM] | 0.7%[11.4 µM]
CS(=O)(=O)c1ncc(Cl)c(C(=O)N2CCN(c3cccc(Cl)c3)CC2)n1 | 12.6µM* | -40.7%[10.9 µM] | 2.51µM* | ?
COc1ccc(-c2nc3ccccc3s2)cc1NC(=O)c1ccc(F)cc1 | -13.4% | -3.9%[10.9 µM] | 12.6µM* | -4.2%
COc1cc(N)c(Cl)cc1C(=O)CCC1CCN(CCNS(C)(=O)=O)CC1 | -0.5% | -10.1% | -6.7% | 0.4%
CC(C)c1ccc(NC(=O)c2ccc3oc(=O)c(S(=O)(=O)c4ccc(F)cc4)cc3c2)cc1 | 10µM* | ? | 2.51µM* | ?
Cc1[nH]c2ccc(C(=O)Nc3ccc(F)cc3)cc2c1C | -9.8% | -6.4%[10.9 µM] | -24.6% | ?
COc1ccc2c(=O)c(-c3ccccc3)coc2c1 | ? | -58.9% | 5.01µM* | nt
CCOc1ccc(-c2nnc(-c3ccccc3)o2)cc1 | ? | nt | -12.2% | nt
Cc1ccc2nc(/C(C#N)=C/c3ccc(-c4cccc(Cl)c4)o3)[nH]c2c1 | ? | -6.9%[10.9 µM] | 3.98µM* | ?
COc1ccc(C(=O)COC(=O)c2cccc(NC(=O)c3ccc(OC)c(OC)c3)c2)cc1 | ? | -75.2%[10.9 µM] | 15.8µM* | ?
CCOC(=O)c1nc(S(C)(=O)=O)ncc1N1CCOCC1 | -5.5% | 2.8% | 8.7% | -1.6%
CCOc1ccc(NS(=O)(=O)c2cc3c(cc2Cl)NC(=O)CO3)cc1 | 24.1% | -5.0%[10.9 µM] | -0.4% | ?
CCCCn1c(=N)n(CCCOc2ccc(F)cc2)c2ccccc21 | ? | -25.2%[10.9 µM] | 10µM* | ?
Cc1nc2c(C(=O)NC(C)c3ccccc3)cnn2c(C)c1Cc1ccccc1 (stereo not given) | ? | -17.0%[10.9 µM] | 20µM* | ?
COc1ccc(C(=O)Nc2ccc3nc(SCC(=O)N4CCOCC4)sc3c2)cc1 | -6.1% | -12.0%[10.9 µM] | 17.6% | ?
O=S(=O)(O)C(c1ccccc1)[C@@H](O)c1ccccc1 (stereo not given in full) | nt | -15.7%[10.9 µM] | nt | nt
NC(=S)c1ccc[n+]([C@@H]2O[C@@H](COP(=O)([O-])OP(=O)(O)OC[C@H]3O[C@@H](n4cnc5c(N)ncnc54)[C@H](OP(=O)(O)O)[C@H]3O)C(O)C2O)c1 (stereo not given in full) | nt | -8.0% | nt | nt
Cc1ccc(-c2noc(-c3ccccc3Br)n2)cc1 | 12.6µM* | -49.6% | 10µM* | 6.7%
CCC(C(=O)OC)n1cnc2c(cnn2-c2ccc(F)cc2)c1=O (stereo not given) | 2.5% | 2.0%[10.9 µM] | -0.7% | -2.1%
Cc1ccc(O)c(C(=O)CC(=O)c2cccc(F)c2)c1 | -13.6% | -24.6% | -11.3% | -1.8%
CO[C@@H]1COC(=O)[C@H](C)NC(=O)[C@@H](C)COC(=O)[C@H](C)NC(=O)C/C=C\[C@H]1C | 2.8%[9.22 µM] | nt | 6.8%[9.22 µM] | nt
CCCC(=O)Nc1ccc2nn(-c3ccc(CC)cc3)nc2c1 | -17.4% | -10.1%[10.9 µM] | 10µM* | -4.5%
COc1cc(NC(=O)c2cc(-c3ccc(Cl)c(Cl)c3)on2)cc(OC)c1OC | -26.3% | -10.0%[10.9 µM] | 20µM* | 10.7%
C[C@@H]1OC2C3=C(C(=O)[C@H]4O[C@@H]4[C@H]3O)[C@@H]1[C@H]1[C@H](C)OC=C3[C@H](O)[C@H]4O[C@H]4/C(=N\OCc4ccccc4)[C@@]321 | 13.2%[9.22 µM] | nt | 3.98µM* | nt
Cc1cccc(CNC(=O)CN2C(=O)CSc3c2c(C)nn3-c2ccccc2)c1 | -3.5% | -2.5%[10.9 µM] | -3.3% | ?

Assay outcomes deposited in PubChem BioAssay by National Center for Advancing Translational Sciences (NCATS).
